SARS 3CLpro inh: SARS-CoV 3CLpro protease inhibitors, primary screen, biochemical, quenched FRET. Replicase polyprotein 1ab (Severe acute respiratory syndrome coronavirus), P0C6X7. recombinant SARS-CoV 3CLpro, quenched FRET peptide cleavage. inhibition, % at 6 µM. 290,000 tested, 0.14% active. AID 1706, 2009; in the data active = inhibition above about 12%
Bead autofluor: compound fluorescence in toxin protease inhibitor counterscreen; compound autofluorescence counterscreen, microsphere flow cytometry; stronger effect = higher value; fluorescence intensity (concentration not given with the values); 360,000 tested, 3.1% active; AID 624483; in the data active = fluorescence intensity above about 16000; inconclusive = no clear call, values can overlap the other calls
BoNT A protease: BoNT/A light chain protease inhibitors, primary screen, biochemical, flow cytometry, MLPCN library | multiplex microsphere protease substrate cleavage | 360,000 tested, 0.17% active | Botulinum neurotoxin type A light chain protease (Clostridium botulinum A str. ATCC 3502) | inhibition, % at 10 µM
Anthrax LF prot: Bacillus anthracis LF protease inhibitors, primary screen, biochemical, multiplex microsphere, MLPCN library. Lethal factor (Bacillus anthracis), P15917. 360,000 tested, 0.12% active. inhibition, % at 10 µM. multiplex microsphere protease cleavage assay
Target sequence (P15917 whole entry, looked up): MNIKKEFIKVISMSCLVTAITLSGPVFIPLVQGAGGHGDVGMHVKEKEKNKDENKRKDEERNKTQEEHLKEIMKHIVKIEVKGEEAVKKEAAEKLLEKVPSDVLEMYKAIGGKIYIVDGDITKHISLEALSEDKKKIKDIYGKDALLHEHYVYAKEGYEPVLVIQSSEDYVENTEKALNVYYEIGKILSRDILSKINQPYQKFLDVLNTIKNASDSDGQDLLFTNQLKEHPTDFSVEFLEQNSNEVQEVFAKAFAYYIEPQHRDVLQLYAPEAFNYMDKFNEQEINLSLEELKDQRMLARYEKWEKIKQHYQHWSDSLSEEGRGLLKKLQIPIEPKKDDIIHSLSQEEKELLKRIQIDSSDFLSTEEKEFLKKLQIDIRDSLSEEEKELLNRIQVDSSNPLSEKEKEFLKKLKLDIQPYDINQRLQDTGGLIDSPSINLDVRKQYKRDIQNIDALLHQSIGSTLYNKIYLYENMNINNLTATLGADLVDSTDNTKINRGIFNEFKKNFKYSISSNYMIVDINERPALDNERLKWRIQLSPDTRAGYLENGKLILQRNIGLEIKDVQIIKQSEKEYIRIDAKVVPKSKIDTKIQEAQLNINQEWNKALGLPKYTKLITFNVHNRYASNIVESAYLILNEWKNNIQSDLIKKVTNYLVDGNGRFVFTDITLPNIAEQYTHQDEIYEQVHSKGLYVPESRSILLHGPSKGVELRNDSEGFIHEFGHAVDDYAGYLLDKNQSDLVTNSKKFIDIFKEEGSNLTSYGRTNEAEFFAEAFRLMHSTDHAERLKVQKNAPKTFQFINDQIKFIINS
BoNT-F LC inh: BoNT/F light chain protease inhibitors, primary screen, biochemical, flow cytometry, MLPCN library; Multiplex microsphere protease cleavage assay; Botulinum neurotoxin type F light chain protease (Clostridium botulinum); AID 588497, 2011; 360,000 tested, 0.22% active; inhibition, % at 10 µM; in the data active = inhibition above about 35%, passing the limit was not always enough; inconclusive = no clear call, values can overlap the other calls
CCHF vOTU inh: CCHFV vOTU protease inhibitors, primary screen, biochemical, Pep-AMC substrate, fluorescence | Crimean-Congo hemorrhagic fever virus L polyprotein viral ovarian tumor (vOTU) protease … | inhibition, % at 11.5 µM | 370,000 tested, 0.55% active | AID 651958, 2012; in the data active = inhibition above about 30%
Of the large screens only hits and unclear results are named; the others gave an inactive call. Hits are enriched below; roughly 3.9% of the tested compounds scored in any of these assays. Rule as the data show it, unless noted: active = inhibition above about 30%; inconclusive = no clear call, values can overlap the other calls; inactive = below that.

CC(C)(O)C1=NOC(c2ccccc2)C1 (centres undefined)	Bead autofluor 16732
S=c1nc(C2CCCCC2)[nH][nH]1	Bead autofluor 17098 (no result: CCHF vOTU inh)
C=CCn1c(O)c(C(C)=NCCc2ccccc2)c(=O)[nH]c1=O	none
COCCn1c(C(C)C)nc2sc3ccccc3c(=O)c2c1=O	Bead autofluor 19469, BoNT A protease inconclusive (no result: CCHF vOTU inh)
Cc1onc(-c2ccccc2)c1C(=O)Nc1sc2c(c1C(N)=O)CCC2	none
O=C(NCc1ccccc1Cl)C1CCC(CNS(=O)(=O)c2cccc3cccnc23)CC1 (centres undefined)	none (no result: SARS 3CLpro inh, Bead autofluor, BoNT A protease, Anthrax LF prot, BoNT-F LC inh)
CCOc1cccc(OCCCCN2CCOCC2)c1	none
CC1CCc2sc(C(=O)NCCCn3ccnc3)cc2C1 (centres undefined)	none
CC1CCc2c(sc(NC(=O)C(=O)NCc3ccco3)c2C#N)C1 (centres undefined)	Bead autofluor 20783, BoNT A protease inconclusive
COc1ccc(Nc2nc(N)nc(CSc3nncn3C)n2)cc1	Bead autofluor 16635
COc1nc(C)ccc1-c1noc(-c2ccco2)n1	Bead autofluor 20448
O=C(OC12CCCN(C1)/C(=C/c1cccc(Cl)c1)C2)c1ccc(Cl)cc1 (centres undefined)	none (no result: SARS 3CLpro inh, Bead autofluor, BoNT A protease, Anthrax LF prot, BoNT-F LC inh)
Cc1nnc(SCC(=O)Nc2nccs2)s1	Bead autofluor 20118
Cc1ccccc1C(=O)NNC(=O)Cc1ccccc1	none
O=C(NC1CCCC1)c1sc(=S)n2c1[nH]c(=O)c1ccccc12	none
O=S(=O)(c1ccccc1C(F)(F)F)N1CCN(S(=O)(=O)c2ccccc2C(F)(F)F)CC1	Bead autofluor 22001
CCOC(=O)N1CCN(Cc2ccccc2Cl)CC1	Bead autofluor 22232
CCn1c(CNC(=O)c2ccccc2F)nnc1SCC(=O)NC1CCCCC1	none
O=C(O)c1ccccc1-c1ccccc1C(=O)NCCCO	Bead autofluor 20852, BoNT A protease inconclusive
C=C(C)CSc1nc2sc3c(c2c(=O)n1C1CCCCC1)CCN(C)C3	BoNT A protease 32.6
O=C(NCc1ccc(C(=O)NC2CCCC2)cc1)c1cccc(Br)c1	none (no result: SARS 3CLpro inh, Bead autofluor, BoNT A protease, Anthrax LF prot, BoNT-F LC inh)
CCc1nc(N2CCCCC2C)c2oc3ccccc3c2n1 (centres undefined)	Bead autofluor 19411
Cn1nnnc1SCc1c(F)cccc1F	Bead autofluor 21178
CCC(C(=O)N1CCN(c2ccccc2OC)CC1)c1ccccc1 (centres undefined)	none
COc1ccc(NC(=O)c2ccc(CN(c3cc(Cl)ccc3C)S(=O)(=O)c3ccccc3)cc2)cc1OC	Bead autofluor 20845
CCN1CCN(c2ccc(NC(=O)c3ccc4c(c3)OCO4)cc2)CC1	Bead autofluor 16331
Cc1cc(C)cc(C(=O)OCCN2CCN(C3CN(Cc4cn(Cc5ccccc5F)nn4)S(=O)(=O)C3)CC2)c1 (centres undefined)	none (no result: SARS 3CLpro inh, Bead autofluor, BoNT A protease, Anthrax LF prot, BoNT-F LC inh)
COC(=O)[C@]12C[C@H](CC(=O)NCCCN3CCCC3=O)C(=O)N(CCC3=CCCCC3)C1=C[C@H](COCc1ccccc1)O[C@@H]2C	none (no result: SARS 3CLpro inh, Bead autofluor, BoNT A protease, Anthrax LF prot, BoNT-F LC inh)
O=C(Nc1ccc(Cl)cc1)OC1CCC12CCC(c1ccccc1)CC2 (centres undefined)	none (no result: SARS 3CLpro inh, Bead autofluor, BoNT A protease, Anthrax LF prot, BoNT-F LC inh)
CCOC(=O)NC(CC(=O)O)c1ccc(OC)c(OC)c1 (centres undefined)	Bead autofluor 16400
Cc1cc(C(=O)CSc2n[nH]c(N)n2)c(C)n1-c1ccc(F)cc1	Bead autofluor 22336, BoNT A protease inconclusive
CC(CS(=O)(=O)c1ccc2ccccc2c1)N1CCN(C2CCCCC2)CC1 (centres undefined)	none (no result: Bead autofluor, BoNT A protease, Anthrax LF prot, BoNT-F LC inh, CCHF vOTU inh)
COc1ccc(CN2CC(C(=O)NCc3ccccn3)CC2=O)cc1 (centres undefined)	none
COc1ccc(C(=O)Cn2c3ccccc3n3nc(CCC(=O)O)c(=O)nc23)cc1OC	Bead autofluor 20229
COc1ccc(CSc2nnc(SCc3ccc([N+](=O)[O-])cc3)s2)cc1	Bead autofluor 23671
COc1ccc(NC(=O)OC[C@@H]2CSCCS(=O)(=O)N2)cc1	none (no result: SARS 3CLpro inh, Bead autofluor, BoNT A protease, Anthrax LF prot, BoNT-F LC inh)
CCCCCCCCN1C(=O)N2Cc3cc(OC)ccc3C2CS1(=O)=O (centres undefined)	none (no result: SARS 3CLpro inh, Bead autofluor, BoNT A protease, Anthrax LF prot, BoNT-F LC inh)
COc1ccccc1N1CCN(C(=O)C(Cc2ccccc2)NC(=O)C2CCCCC2)CC1 (centres undefined)	Bead autofluor 25307
CC1=CCC(C(=O)O)C(C(=O)O)C1 (centres undefined)	Bead autofluor 22181
CCOC(=O)[C@@]12CCC3=C1N(CCC3)C(=O)[C@H](CC(=O)NCCCOC)C2	none (no result: SARS 3CLpro inh, Bead autofluor, BoNT A protease, Anthrax LF prot, BoNT-F LC inh)
CCOc1ccc(NC(=O)c2ccccc2OCC(=O)c2ccc(C)cc2)cc1	Bead autofluor 23534
O=C(Nc1ccon1)c1cc2c(s1)CCCC2	Bead autofluor 22744, BoNT A protease inconclusive (no result: CCHF vOTU inh)
Cc1nonc1NC(=O)CSc1nc2ccccc2o1	none
COc1ccc(NC(=O)Cn2nnc(-c3ccccc3F)n2)cc1Cl	none
CCOc1cc(C(c2c(C)[nH][nH]c2=O)c2c(C)[nH][nH]c2=O)ccc1OS(=O)(=O)c1ccccc1	Bead autofluor 20887
C/C(=N/NC(=O)c1ccoc1C)c1cccs1	none (no result: SARS 3CLpro inh, Bead autofluor, BoNT A protease, Anthrax LF prot, BoNT-F LC inh)
CCOC(=O)c1ccc(NC(=O)N2CCN(S(C)(=O)=O)CC2)cc1	Bead autofluor 17414
O=c1ccnc(SCn2nnc3ccccc3c2=O)[nH]1	Bead autofluor 21117
CCC(C)NC(=O)c1ccc(COc2ccccc2Cl)cc1 (centres undefined)	Bead autofluor 21804
O=C(Nc1ccc2c(c1)OCO2)c1c(F)c(F)c(F)c(F)c1F	Bead autofluor 18127
O=c1ccnc(SCc2ccccc2Cl)[nH]1	Bead autofluor 16496
COC(=O)c1cc(OC)c(OC)cc1NC(=O)Cn1nnc(-c2ccccc2Cl)n1	Bead autofluor 24177
CCOC(=O)c1cnn(-c2ccccc2)c1NC(=O)c1ccccc1	none
C#CCOC(=O)Nc1cccn(Cc2c(Cl)cccc2Cl)c1=O	Bead autofluor 16958
O=c1c2ccccc2nnn1CCN1CCOCC1	none
COc1ccccc1C(=O)NCC[N+](C)(C)C	none (no result: SARS 3CLpro inh)
Cc1c(C(=O)Nc2cccc([N+](=O)[O-])c2)csc1-c1ccccc1	Bead autofluor 16284
CC(C)(C)N(NC(=O)NCCCl)C(=O)c1ccccc1Cl	none (no result: SARS 3CLpro inh, Bead autofluor, BoNT A protease, Anthrax LF prot, BoNT-F LC inh)
CCCCOc1cccc(-c2cc(C(=O)NNC(=S)NCC)c3ccccc3n2)c1	Bead autofluor 19871
Cc1ccc(N2C(=O)NC(=O)C3(Cc4ccccc4N4CCN(c5ccccc5)CC43)C2=O)cc1 (centres undefined)	Bead autofluor 19868
